The values below come from PubChem BioAssay (NCI).

Common to all, as to assay: NCI-60 one-dose screen, 48 h (100 = growth as untreated, 0 = no growth, -100 = all killed)
In one experiment the test system is SR leukemia. Particulars: 10 µM unless noted.
In the next experiment the test system is RPMI-8226 leukemia. As to conditions: 10 µM unless noted.
The subject of the next experiment is OVCAR-8 ovarian. Particulars: 10 µM unless noted.
The test system of another experiment is OVCAR-5 ovarian. Particulars: 10 µM unless noted.
Another experiment relates to OVCAR-4 ovarian. Particulars: 10 µM.
The test system of another experiment is IGROV1 ovarian. Particulars: 10 µM unless noted.
The test system of a further experiment is OVCAR-3 ovarian. As to conditions: 10 µM unless noted.
The subject of another experiment is HS 578T breast. Particulars: 10 µM unless noted.
The subject of the next experiment is NCI/ADR-RES ovarian. Particulars: 10 µM unless noted.
The test system of another experiment is T-47D breast. As to conditions: 10 µM unless noted.
The next experiment relates to BT-549 breast. As to conditions: 10 µM unless noted.
For another experiment, the system named is MDA-MB-435 melanoma. Particulars: 10 µM unless noted.
A further experiment relates to SW-620 colon. As to conditions: 10 µM unless noted.
A further experiment relates to MCF7 breast. Particulars: 10 µM unless noted.
A further experiment concerns HCC-2998 colon. Particulars: 10 µM unless noted.
A further experiment deals with KM12 colon. As to conditions: 10 µM unless noted.
The next experiment has as its system HCT-116 colon. Particulars: 10 µM unless noted.

This is part of a sample that, as a whole, favours compounds with a hit. Of some 83,000 tested, about 20% had one in any assay.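 Activity criterion: percent growth below 10, measured after cells in 96-well plates were exposed to a single compound concentration for 48 hours.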 Unmarked numbers belong to inactive results. Active and inactive are the calls of the source.

Turning to `O=C(NNc1ccc(-c2ccccc2)nn1)c1ccccc1`, the growth in the experiment with SR leukemia is 103%; in the experiment on RPMI-8226 leukemia, 102%; in the experiment on OVCAR-8 ovarian, 99.5%; in the experiment with OVCAR-5 ovarian, 100%; with OVCAR-4 ovarian, 96%; with IGROV1 ovarian, 99.3%. For the same compound, the growth with OVCAR-3 ovarian is 108%; with HS 578T breast it was 103%; in the experiment on NCI/ADR-RES ovarian, 102%; with T-47D breast, 98.8%; in the experiment on BT-549 breast, 94.6%; in the experiment on MDA-MB-435 melanoma, 101%. For the same compound, the growth in the experiment on SW-620 colon was 103%; with MCF7 breast, 92%; in the experiment on HCC-2998 colon it was 106%; in the experiment on KM12 colon, 102%.
Turning to `CCNC(=O)N1CCc2c(Cl)c3c(c(OC)c2[C@@H]1[C@H]1OCc2c1ccc(OC)c2OC)OCCO3`, the growth is 18.3% in the experiment on SR leukemia; 17.3% in the experiment on RPMI-8226 leukemia; 30.7% with OVCAR-8 ovarian; 38.1% in the experiment with OVCAR-5 ovarian; 57.6% in the experiment with OVCAR-4 ovarian; 29.1% with IGROV1 ovarian. The growth in the experiment with OVCAR-3 ovarian is -5.71% (active); in the experiment with HS 578T breast, 14.5%; with T-47D breast, 20.5%; in the experiment on BT-549 breast, 55.9%; in the experiment on MDA-MB-435 melanoma it was -43.4% (active); in the experiment on SW-620 colon, 17.5%. Also, the growth with MCF7 breast is 16.1%; in the experiment on HCT-116 colon, 18.2%; in the experiment on HCC-2998 colon, 61.1%; in the experiment on KM12 colon, 18.7%.
For `Cc1ncc(C(=O)Nc2ccc(CN3CCN(C)CC3)c(C(F)(F)F)c2)cc1C#Cc1c(N)ncc2ccc(C#N)cc12`, the growth in the experiment with SR leukemia was 16.1%; in the experiment with RPMI-8226 leukemia, 40.6%; with OVCAR-8 ovarian it was 53.2%; in the experiment with OVCAR-5 ovarian, 41.2%; in the experiment with OVCAR-4 ovarian it was 44.5%; with IGROV1 ovarian it was 10.4%. The growth is 37.8% in the experiment with OVCAR-3 ovarian; 26.9% in the experiment with HS 578T breast; 61.7% with NCI/ADR-RES ovarian; 48.9% in the experiment on T-47D breast; 7.01% (active) in the experiment with MDA-MB-435 melanoma; 34.1% in the experiment with SW-620 colon. Also, the growth in the experiment on MCF7 breast was 29.5%; with HCT-116 colon, 14.5%; with HCC-2998 colon, 58.4%; with KM12 colon, 9.43% (active).
Regarding `Cn1cc(-c2nnc(-c3cn(C)c4ncccc34)s2)c2ccccc21`, the growth in the experiment on SR leukemia was 26.5%; in the experiment on RPMI-8226 leukemia, 43.9%; in the experiment on OVCAR-8 ovarian it was 90.9%; in the experiment on OVCAR-5 ovarian, 90%; in the experiment on OVCAR-4 ovarian it was 81%; with IGROV1 ovarian, 70.2%. Besides, the growth is 40.1% in the experiment on OVCAR-3 ovarian; 48% in the experiment with NCI/ADR-RES ovarian; 47.9% in the experiment on T-47D breast; 68.3% with BT-549 breast; 9.15% (active) with MDA-MB-435 melanoma; 61.6% in the experiment with SW-620 colon. Further, the growth in the experiment on MCF7 breast was 58.6%; in the experiment on HCT-116 colon, 76.6%; in the experiment on HCC-2998 colon it was 82.6%; with KM12 colon, 25.4%.
Regarding `c1cc2ccc1CNCCN1CCNCc3ccc(cc3)Oc3ccc(cc3)CNCCN(CCNCc3ccc(cc3)O2)CCNCc2ccc(cc2)Oc2ccc(cc2)CNCC1`, the growth is -40.1% (active) with SR leukemia; -49% (active) with RPMI-8226 leukemia; -7.54% (active) in the experiment with OVCAR-8 ovarian; -55.1% (active) in the experiment on OVCAR-5 ovarian; -77.6% (active) with OVCAR-4 ovarian; -64.3% (active) with IGROV1 ovarian. Moreover, the growth with OVCAR-3 ovarian was -94.6% (active); in the experiment on HS 578T breast, -48.7% (active); in the experiment with NCI/ADR-RES ovarian, 103%; in the experiment with T-47D breast, -64.5% (active); in the experiment with MDA-MB-435 melanoma it was -96.3% (active); with SW-620 colon, -75.5% (active). The growth is -75.4% (active) with MCF7 breast, -89.7% (active) with HCT-116 colon, -87.8% (active) in the experiment on HCC-2998 colon and -88.6% (active) with KM12 colon.
`C#C[C@]1(O)CC[C@H]2[C@@H]3CC=C4c5nc(N)sc5CC[C@]4(C)[C@H]3CC[C@@]21C`: the growth with SR leukemia was 23.6%; in the experiment with RPMI-8226 leukemia, -7.97% (active); with OVCAR-8 ovarian, 85.3%; in the experiment on OVCAR-5 ovarian it was 88.5%; in the experiment on OVCAR-4 ovarian, 63.4%; with IGROV1 ovarian it was 71.8%. Besides, the growth was 47.2% in the experiment on OVCAR-3 ovarian; 6.1% (active) in the experiment on HS 578T breast; 62.1% in the experiment with NCI/ADR-RES ovarian; 58.2% in the experiment with T-47D breast; 0.196% (active) in the experiment on BT-549 breast; 15.5% in the experiment with MDA-MB-435 melanoma. For the same compound, the growth in the experiment on MCF7 breast was 75.2%; with HCT-116 colon, 33.8%; in the experiment with HCC-2998 colon, 80.8%; with KM12 colon, 44.7%.
As to `CC(C)(C)c1cc(C(=O)Nc2ccccc2C(=O)NCCN)cc(C(C)(C)C)c1`, the growth in the experiment on SR leukemia is -28.6% (active); with RPMI-8226 leukemia, -25% (active); in the experiment on OVCAR-8 ovarian it was -43.7% (active); in the experiment with OVCAR-5 ovarian it was 27%; in the experiment with OVCAR-4 ovarian it was 43.3%; in the experiment on IGROV1 ovarian, 46.8%. The growth in the experiment with OVCAR-3 ovarian is 18.9%; in the experiment with HS 578T breast it was 75.3%; with NCI/ADR-RES ovarian, 23.2%; in the experiment on T-47D breast, -14.6% (active); in the experiment on BT-549 breast, 99.2%; in the experiment on MDA-MB-435 melanoma, -73.3% (active). For the same compound, the growth in the experiment on SW-620 colon is -56.8% (active); in the experiment on HCT-116 colon, -94.7% (active); in the experiment with HCC-2998 colon it was -59.1% (active); in the experiment with KM12 colon, -62.2% (active).
In the case of `O=C(NNc1ccc(-c2ccccc2)nn1)c1ccc(F)cc1`, the growth is 92% in the experiment on SR leukemia; 99.7% with RPMI-8226 leukemia; 98.6% with OVCAR-8 ovarian; 94.2% in the experiment on OVCAR-5 ovarian; 94.8% in the experiment on OVCAR-4 ovarian; 97% in the experiment on IGROV1 ovarian. Besides, the growth was 103% in the experiment with OVCAR-3 ovarian; 101% in the experiment on HS 578T breast; 93.3% with NCI/ADR-RES ovarian; 88.7% in the experiment with T-47D breast; 95.1% in the experiment on BT-549 breast; 100% with MDA-MB-435 melanoma. Also, the growth in the experiment with MCF7 breast is 91%; in the experiment on HCT-116 colon, 103%; in the experiment on HCC-2998 colon it was 102%; in the experiment on KM12 colon it was 102%.
For `Clc1ccc(N2CCN(CCCN3CCN(c4cccc(Cl)c4)CC3)CC2)cc1`, the growth is 15.4% in the experiment with SR leukemia; 24.9% in the experiment on RPMI-8226 leukemia; 70.7% in the experiment with OVCAR-8 ovarian; 78.9% in the experiment with OVCAR-5 ovarian; 55.7% in the experiment on OVCAR-4 ovarian; 66.4% in the experiment on OVCAR-3 ovarian. Moreover, the growth is 103% in the experiment on HS 578T breast; 65.5% with NCI/ADR-RES ovarian; 40.2% in the experiment with T-47D breast; 29.4% with BT-549 breast; 62.4% in the experiment on MDA-MB-435 melanoma; 66.5% in the experiment with SW-620 colon. Further, the growth with MCF7 breast is 44.6%; in the experiment with HCT-116 colon it was 36.6%; with HCC-2998 colon, 66.8%; in the experiment with KM12 colon, 59.5%.
As to `CCCc1cc2cc(-n3nc(C)c4c3CC(C)(C)CC4=O)cc(NC3CCSCC3)c2c(=O)[nH]1`, the growth in the experiment on SR leukemia was 33.8%; in the experiment on RPMI-8226 leukemia, 49.9%; in the experiment with OVCAR-8 ovarian, 79%; in the experiment on OVCAR-5 ovarian, 97%; with OVCAR-4 ovarian it was 97.5%; with IGROV1 ovarian, 74.1%. The growth is 87% with OVCAR-3 ovarian; 79.2% with HS 578T breast; 82.2% in the experiment on NCI/ADR-RES ovarian; 54.7% in the experiment with T-47D breast; 26.5% in the experiment on MDA-MB-435 melanoma; 32.4% with SW-620 colon. Moreover, the growth in the experiment with MCF7 breast was 36.5%; in the experiment on HCT-116 colon, 19.8%; in the experiment with HCC-2998 colon, 46.9%.
For the compound `CCN(CCNc1ccc(C)c2sc3cc(Cl)ccc3c(=O)c12)CC(C)O` (centres undefined), the growth with SR leukemia is 12.3%; in the experiment with RPMI-8226 leukemia, -23.2% (active); in the experiment with OVCAR-8 ovarian it was 58.3%; in the experiment with OVCAR-5 ovarian, 79.9%; with OVCAR-4 ovarian it was 77%; with OVCAR-3 ovarian, 60.6%. Also, the growth is 63.2% in the experiment on HS 578T breast; 74.8% in the experiment on NCI/ADR-RES ovarian; 31.7% with T-47D breast; 110% in the experiment with BT-549 breast; 6% (active) in the experiment with MDA-MB-435 melanoma; 11.9% with SW-620 colon. Further, the growth was 36.7% with MCF7 breast, 9.99% (active) in the experiment on HCT-116 colon, 5.33% (active) in the experiment on HCC-2998 colon and 39.2% with KM12 colon.
In the case of `CCOC(=O)n1cc(C2=C(c3ccc(OC)c(OC)c3)COC2=O)c2ccccc21`, the growth in the experiment with SR leukemia was 18.1%; in the experiment on RPMI-8226 leukemia it was 27.9%; in the experiment with OVCAR-8 ovarian, 25.5%; in the experiment on OVCAR-5 ovarian, 50.1%; in the experiment on OVCAR-4 ovarian, 35.3%; in the experiment with IGROV1 ovarian, 18.2%. Also, the growth with HS 578T breast is 36.2%; in the experiment with NCI/ADR-RES ovarian, 8.29% (active); in the experiment with T-47D breast, 48.8%; with MDA-MB-435 melanoma, -18.4% (active); in the experiment with SW-620 colon it was 26.5%; in the experiment on HCT-116 colon, 4.07% (active). Besides, the growth was 19.2% with HCC-2998 colon and 2.26% (active) in the experiment with KM12 colon.
For the compound `CC(C)CSc1ncnc2nc[nH]c12`, the growth in the experiment with SR leukemia was 119%; with RPMI-8226 leukemia, 71.4%; in the experiment on OVCAR-8 ovarian, 104%; in the experiment on OVCAR-5 ovarian, 86.6%; in the experiment with OVCAR-4 ovarian, 100%; in the experiment with IGROV1 ovarian, 67.1%. The growth is 103% in the experiment on OVCAR-3 ovarian; 100% with NCI/ADR-RES ovarian; 85.7% in the experiment on T-47D breast; 104% with BT-549 breast; 104% in the experiment on MDA-MB-435 melanoma; 97.1% with MCF7 breast. Besides, the values for the growth in the experiment with HCT-116 colon, in the experiment with HCC-2998 colon and in the experiment on KM12 colon were 109%, 101% and 106%, respectively.
